Measurements reported in PubChem BioAssay (Tox21).
Results filed as inconclusive are left out. A call without a number means that no potency is given here. Calls of active or inactive are those of the source. Calls come from the whole dose curve; as a rule, active = well fitted cell-killing curve with a large enough effect in the repeat runs; inconclusive = weak or mixed curves, or effect the other way; inactive = no such curve, though single readings can be large or run the other way.

assay: Caspase-3/7 induction in CHO-K1 cells by small molecules, qHTS cell viability counter screen (AID 1346979); settings: CellTiter-Fluor fluorescence, 17 h; series mostly up to 92.4 µM; note: nearly all actives have a fitted effect of over 35% in size
Source text: National Center for Advancing Translational Sciences [NCATS]
NIH Chemical Genomics Center [NCGC]
U.S. Environmental Protection Agency [EPA]
National Institutes of Environmental Health Sciences [NIEHS]
National Toxicology Program [NTP]
U.S. Food and Drug Administration [FDA]
Apoptosis is a process of programmed cell death and plays a central role in the development of multicellular organisms. It is a highly regulated process and induces cell death by activating caspases, which are the members of cysteine aspartic acid-specific protease (caspase) family. Caspases involved in apoptosis are classified by their mechanism of action as initiator caspases (caspase-2, -8, -9 and -10) and executioner caspases (caspase-3, -6, and -7). Inhibition of apoptosis results in number of cancers, autoimmune diseases, inflammatory diseases and viral infection. To identify small molecule compounds that induce apoptosis, a homogeneous, luminescent Caspase-Glo 3/7 assay was used. Wild type CHO-K1 cells were used to screen Tox21 libraries for identifying caspase-3/7 activity inducers. Also cytotoxicity of the compounds was tested in parallel by measuring the cell viability using CellTiter-Fluor assay system in the same wells.
Tox21 Assay Protocol Summary:
CHO-K1 cells were dispensed at 1,500 per well in 5uL of culture medium into white solid bottom 1536-well plates (Corning Life Sciences, Corning, NY) using a Multidrop Combi (Thermo Scientific, Waltham, MA) dispenser. The assay plates were incubated at 37 C and 5% CO2 for 5hr, and then 23nL of compounds dissolved in DMSO and positive control were transferred using a Pintool station (Wako, San Diego, CA). The assay plates were incubated at 37C and 5% CO2 for 17hr. For cytotoxicity read, after 16hr incubation at 37C, 1uL CellTiter-Fluor reagent (Promega Corporation, Madison, WI) was added to each well of the assay plates using Flying Reagent Dispenser (FRD, Aurora Discovery, San Diego, CA). After 1hr incubation at 37C and 5% CO2, the fluorescence signal was quantified using a ViewLux plate reader (PerkinElmer, Shelton, CT).

| Structure (SMILES) | Potency | activity change, negative = cytotoxicity |
| --- | --- | --- |
| CNC(=O)NC | inactive |  |
| CCCCCCCCCCCCCCCCCCN(C)C | inactive |  |
| O=S(=O)(O)CCO | inactive |  |
| CC(C)COC(=O)CC(C(=O)OCC(C)C)S(=O)(=O)O (stereo not given) | inactive |  |
| O=c1[nH]c(=O)c2ccccc2o1 | inactive |  |
| OCCCCCCCl | inactive |  |
| CCCCCCCCCCCCCC(=O)OC | inactive |  |
| CCCCCCCCCCCCCCCCI |  | 4.85% [at 19 µM] (inactive) |
| O=C(Oc1ccccc1C(=O)O)c1ccccc1O | inactive |  |
| CCCCCCCCCCCCOC(C)=O | inactive |  |
| CO[Si](CCCS)(OC)OC | inactive |  |
| CC(C)CCC(=O)CCC(C)C | inactive |  |
| CN=C(NC#N)NCCSCc1csc(N=C(N)N)n1 | inactive |  |
| CCC(CO)CO | inactive |  |
| CC(C)(C)NCCO | inactive |  |
| O=S1(=O)CCCC1 | inactive |  |
| CCNC(=O)/C=C/c1cccc(Br)c1 | inactive |  |
| CCN1CN(CC)CN(CC)C1 | inactive |  |
| O=[Si]=O | inactive |  |
| CC1CCC(C(C)(C)S)C(=O)C1 (stereo not given) | inactive |  |

| Structure (SMILES) | Potency | activity change, negative = cytotoxicity |
| --- | --- | --- |
| O=C(O)c1c(Cl)ccc(Cl)c1Cl | inactive |  |
| Nc1nc(=O)n([C@@H]2O[C@H](CO)[C@@H](O)[C@@H]2F)cc1I | inactive |  |
| BrC/C=C/CBr |  | 8.86% [at 19 µM] (inactive) |
| O=C(O)c1ccc(OCCN2CCCCC2)cc1 | inactive |  |
| CN(C)CCOCCN(C)CCO | inactive |  |
| CCOC(=O)CC#N | inactive |  |
| CC(=O)OC(C(=O)c1ccccc1)c1ccccc1 (stereo not given) | inactive |  |
| CC(=O)OC[C@H]1O[C@@H](OC(C)=O)[C@H](OC(C)=O)[C@@H]1OC(C)=O | inactive |  |
| CO[Si](CCCCl)(OC)OC | inactive |  |
| CC1(N)CCC(C(C)(C)N)CC1 (stereo not given) | inactive |  |
| Cc1ccccc1C | inactive |  |
| C[N+](C)(C)CC(O)CCl (stereo not given) | inactive |  |
| CCOc1ccc(NC(=O)OC(C)C)cc1OCC | inactive |  |
| SCCSCCS | inactive |  |
| CC(C)C(=O)c1ccccc1 | inactive |  |
| O=C(O)/C=C/c1ccccc1 | inactive |  |
| NC(=O)NC(=O)Cc1ccccc1 | inactive |  |
| CCCCC[Si](OCC)(OCC)OCC | inactive |  |
| NCCc1ccn[nH]1 | inactive |  |
| FC(F)(F)c1ccc(Cl)cc1Cl | inactive |  |
